We go through 21 compounds from PubChem BioAssay (NCI).

Assay [1] in a line: NCI Yeast Anticancer Drug Screen. Data for the rad50 strain (AID 155).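 Also: 0% = growth of vehicle-only cultures of the same strain.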 The conditions noted are these: S. cerevisiae rad50 strain growth inhibition; at 50.0 µM; hits give high values. Summed up: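 Readout: growth inhibition relative to vehicle-treated cultures. Compound exposure was carried out in a genetically defined yeast strain deficient in DNA damage repair.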
Assay [2] can be described thus: NCI Yeast Anticancer Drug Screen. Data for the mec2-1 strain (AID 157). The conditions noted are these: S. cerevisiae mec2-1 strain, at 50.0 µM, hits give high values. In short, it runs like this: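 Each compound was tested on mec2-1 yeast, a strain altered in DNA damage repair or cell cycle control. Growth inhibition is reported relative to vehicle.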
Assay [3] in a line: NCI Yeast Anticancer Drug Screen. Data for the sgs1 mgt1 strain (AID 161).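 Also: 0% = growth of cultures given vehicle only.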 The conditions noted are these: S. cerevisiae sgs1 mgt1 strain, at 50.0 µM, hits give high values. Summed up:
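Genetically altered yeast, compound exposure, growth inhibition relative to vehicle.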

A short description of assay [4]: NCI Yeast Anticancer Drug Screen. Data for the cln2 rad14 strain (AID 165).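 Also: 0% = growth equal to vehicle treated cultures.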 Particulars: S. cerevisiae cln2 rad14 strain, at 50.0 µM, hits give high values. Summed up:
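Test compounds were added to cln2 rad14 yeast cultures; inhibition of growth was then determined by comparison with vehicle treatment.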

A short description of assay [5]: NCI Yeast Anticancer Drug Screen. Data for the bub3 strain (AID 167). Particulars: S. cerevisiae bub3 mutant strain, at 50.0 µM, hits give high values. Summed up: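 Readout: yeast growth inhibition, expressed relative to vehicle-only wells. The test organism is a mutant strain from a panel with lesions in DNA repair or checkpoint genes.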
Assay [6] in a line: NCI Yeast Anticancer Drug Screen. Data for the mlh1 rad18 strain (AID 175). The conditions noted are these: S. cerevisiae mlh1 rad18 strain growth inhibition; at 50.0 µM; hits give high values. Summed up:
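Inhibition values reflect reduced growth of mutant yeast versus vehicle-treated controls following compound exposure; the mutations affect DNA damage repair.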

This is part of a sample that, as a whole, favours compounds with a hit. Of some 79,000 tested, about 15% had one in any assay. Unmarked numbers belong to inactive results. Active and inactive are the calls of the source. Rule as the data show it: active = growth inhibition above about 70%; inactive = the rest. Where a SMILES comes first, the peptide text is derived from it.

Consider `Cc1ccc(C(C)(C)C)c2oc(=O)cc(C)c12`, for which the growth inhibition was 20.2% in assay [1]; 8.75% in assay [2]; 12.9% in assay [3]; 5% in assay [4]; 5.05% in assay [5]; 19.8% in assay [6].
Consider `Cc1cccc2c(C=O)c[nH]c12`, for which the growth inhibition is 8.9% in assay [1]; -3.1% in assay [2]; -13.4% in assay [3]; -9.55% in assay [4]; 4.95% in assay [5]; 14.2% in assay [6].
With `Ic1ccc([I+]c2ccc(I)cc2)cc1`, the growth inhibition in assay [1] was 94.4% (active); in assay [2], 94.2% (active); in assay [3], 97% (active); in assay [4] it was 93.5% (active); in assay [5] it was 94.3% (active); in assay [6], 90.8% (active).
Regarding `Cc1ccc(NC(=O)C(=O)C(C2C(C)CC(=O)C2CC(=O)O)[N+](=O)[O-])cc1` (stereo unspecified), the growth inhibition was 23.6% in assay [1]; 11.7% in assay [2]; 12.2% in assay [3]; 17.7% in assay [4]; 13.7% in assay [5]; 30.6% in assay [6].
As to `CC(=O)NC(C(=O)N1CCCC1C(=O)O)C(C)C` (stereo not drawn) (Ac-Val-Pro-OH; configuration not given here), the growth inhibition in assay [1] was 7.9%; in assay [2] it was -3.15%; in assay [3], -6.65%; in assay [4] it was 1.7%; in assay [5] it was -19.1%; in assay [6], 0.6%.
Consider `COc1c(O)cc2oc(-c3ccc(O)cc3)cc(=O)c2c1O`, for which the growth inhibition in assay [1] was 11%; in assay [2] it was -5.7%; in assay [3], 29.8%; in assay [4] it was 10.8%; in assay [5], 16.2%; in assay [6], -0.05%.
Turning to `Cc1cccc(-n2cnc3c(N(CCO)CCO)ncnc32)c1`, the growth inhibition in assay [1] is 6.55%; in assay [2], 2.6%; in assay [3] it was -10.1%; in assay [4] it was -4.5%; in assay [5], 2.25%; in assay [6], -4.3%.
With `c1ccc2c3c(ccc2c1)OCCOCCOc1ccc2ccccc2c1-3`, the growth inhibition in assay [1] was 76.7% (active); in assay [2], 84.8% (active); in assay [3] it was 76.5% (active); in assay [4], 8.5%; in assay [5] it was 91.9% (active); in assay [6], 86% (active).
On to `NC(N)=NC(N)=Nc1ccc2ccccc2c1`, for which the growth inhibition is 58.4% in assay [1]; 12.3% in assay [2]; 17% in assay [3]; 20.3% in assay [4]; 8.6% in assay [5]; 22.6% in assay [6].
Regarding `CC(C)=CCC/C(C)=C\CC/C(C)=C/CO`, the growth inhibition in assay [1] was -52.5%; in assay [2], -77.8%; in assay [3], -39.6%; in assay [4], -26.1%; in assay [5] it was -46.7%; in assay [6], -41.5%.
`CSCC[C@H]1C(=O)N=C(N)N1C(=O)OCc1ccccc1`: the growth inhibition was -5.7% in assay [1]; 3.85% in assay [2]; 3.6% in assay [3]; -9.6% in assay [4]; -2.75% in assay [5]; 12.8% in assay [6].
Regarding `O=C(O)c1c(Cl)c(Cl)c(Cl)c(Cl)c1C(=O)Nc1ccccc1F`, the growth inhibition in assay [1] is -3.8%; in assay [2], -19.2%; in assay [3] it was 14.3%; in assay [4], -118%; in assay [5], 1.5%; in assay [6] it was 0.6%.
Turning to `C=CCOC(=O)/C=C\c1ccccc1OC`, the growth inhibition in assay [1] was 23.9%; in assay [2], 6.45%; in assay [3], 16.6%; in assay [4], -39.9%; in assay [5], 14.8%; in assay [6], -3.3%.
As for `C=CCOC(=O)C(C)OC(=O)OCC` (stereo unspecified), the growth inhibition in assay [1] was 9.2%; in assay [2], 10.7%; in assay [3], 6.85%; in assay [4], 8.1%; in assay [5], -2.1%; in assay [6] it was 7.15%.
For the compound `O=C(O)C12CCC(CC1=O)C2` (stereo unspecified), the growth inhibition in assay [1] is 5.8%; in assay [2], 4.4%; in assay [3], 11.3%; in assay [4], 13.7%; in assay [5] it was -2%; in assay [6] it was 14.1%.
As to `CCOC(CN(C)C)OCC`, the growth inhibition in assay [1] is 8.6%; in assay [2], 6.95%; in assay [3] it was 4.1%; in assay [4], -18.2%; in assay [5] it was -5.8%; in assay [6], 5.7%.
As for `N/N=C(\Cc1ccccc1)NN=C(N)N`, the growth inhibition in assay [1] was 13.6%; in assay [2], -11.2%; in assay [3] it was 14.8%; in assay [4] it was 20.1%; in assay [5] it was -9.45%; in assay [6], 20.3%.
`Cc1ccc([B-]23OCC[N+]2(CNC(=O)c2ccccc2O)CCO3)cc1` (stereo unspecified): the growth inhibition in assay [1] is 25.6%; in assay [2], -4.4%; in assay [3] it was 4.1%; in assay [4], 3.6%; in assay [5], 4.05%; in assay [6] it was 12.8%.
Regarding `NC(=O)c1ccc(NC=O)cc1`, the growth inhibition in assay [1] was -10.3%; in assay [2] it was 22.2%; in assay [3], -18.9%; in assay [4] it was 25.1%; in assay [5] it was -18.1%; in assay [6], -18.9%.
With `COc1cc([N+](=O)[O-])ccc1NC(=O)Nc1c(C)n(C)n(-c2ccccc2)c1=O`, the growth inhibition in assay [1] was -17.1%; in assay [2] it was 1.75%; in assay [3] it was -8.3%; in assay [4], 92.6% (active); in assay [5], 0.15%; in assay [6] it was 6.25%.
For the compound `COc1ccc(N2C(=O)C3c4[nH]c5ccccc5c4C4CCCCC4C3C2=O)cc1` (stereo unspecified), the growth inhibition is -3.4% in assay [1]; 5.1% in assay [2]; -7.15% in assay [3]; 9.95% in assay [4]; -1.05% in assay [5]; -6.05% in assay [6].
